aDG glyco up = increases alpha dystroglycan glycosylation | Pro5-aDG cells, alpha-DG glycosylation AlphaScreen (IIH6); 0% Pro5, 100% B10-LARGE cell signal | activation, % at 10 µM | actives 0.22% (n = 360,000);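 active means activation of at least 8% versus controls, or a plate z-score of at least 8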;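 further: Pro5 are CHO cells carrying HIG-tagged alpha-DG that lacks glycosylation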
CRFR2-BP antag = antagonists of CRF-binding protein/CRF-R2 receptor complex. inhibition, % at 11.8 µM. HEK293 CRF-R2/CRF-BP, CRF-induced calcium fluorescence. actives 0.59% (n = 350,000);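 active means inhibition of the ligand-induced calcium signal above about 50% at the single tested concentration, limit read from the data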
PfG6PD inh = PfG6PD (Plasmodium falciparum) enzyme inhibition; PfGluPho enzyme, NADPH resazurin-diaphorase fluorescence; actives 0.78% (n = 350,000); inhibition, % at 20 µM;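 active means inhibition reaching at least a set limit at 20 µM in the primary screen, cut at about 59% in these data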;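 further: 0% = DMSO wells with substrate and 100% = DMSO wells lacking glucose-6-phosphate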
CRFR2-BP ag = CRF-BP/CRF-R2 complex agonism; HEK293 CRF-R2/CRF-BP, calcium dye fluorescence (FLIPR); percent of saturating CRF peptide response; activation, % at 13.2 µM; actives 0.46% (n = 350,000); AID 588473;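 active means activation of at least 50%, plus an integration ratio under a set limit after plate pattern correction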;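 further: plate controls were neutral control wells without compound for no effect and CRF at EC100 for full effect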
FAS TE block = FAS thioesterase (human) inhibition. P49327. recombinant FAS-TE, OMFH fluorogenic substrate, fluorescence endpoint. inhibition, % at 15 µM. actives 0.67% (n = 360,000). AID 602261;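 active means compounds whose normalised, plate-corrected inhibition of enzyme fluorescence in the single-dose primary screen is 50% or more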;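 further: 0% = DMSO with enzyme and 100% = substrate without enzyme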
Cardio protect = modulators protecting cardiomyocytes from myocardial damage. actives 0.63% (n = 360,000). protection from H2O2 cell death, % at 20 µM. H9c2 cardiomyocytes, H2O2 injury protection, ATPLite, 2 h. AID 588492;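 active means compounds giving at least 50% protection of heart cells from peroxide-induced death in the single-dose screen, raw or plate-pattern-corrected value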;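 further: 0% = DMSO wells with peroxide and 100% = DMSO wells without peroxide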
FAS-TE inh conf = FAS thioesterase (human) inhibition, confirmation; actives 45% (n = 2,300); shares compounds with FAS TE block; recombinant FAS-TE, OMFH fluorogenic substrate, fluorescence; inhibition, % at 15 µM; AID 624325;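 active means compounds inhibiting the enzyme by at least 50% at 15 µM in any one of the replicates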;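 further: 0% = enzyme with DMSO only and 100% = wells lacking enzyme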
* marks the source's active call; other numbers are inactive results; nt = no result given. Rows were chosen to be rich in hits. Some 3.2% of all compounds tested hit in one or more screens of this group.

SMILES | aDG glyco up | CRFR2-BP antag | PfG6PD inh | CRFR2-BP ag | FAS TE block | Cardio protect | FAS-TE inh conf
COCCn1c(SC(C)C(=O)Nc2ccc(N3CCOCC3)cc2)nnc1-c1ccncc1 (stereo unspecified) | 0.0 | -18.6 | 11.5 | -0.3 | -4.8 | 1.2 | nt
O=c1c2ccccc2c(C=Nc2cccc(S(=O)(=O)NC3=NCCCCC3)c2)c(O)n1Cc1ccccc1 | -0.4 | 5.4 | -1.9 | 4.4 | 65.3* | 1.1 | 5.2
Cc1cc(C)c(S(=O)(=O)c2ccc(Cl)cc2)c(Cl)n1 | 0.1 | -10.7 | 23.6 | -1.0 | 10.4 | 2.2 | nt
CCCNC(=O)c1ccc2c(=O)c(O)c(-c3ccc(OC)cc3)[nH]c2c1 | 0.3 | -5.3 | -36.2 | 8.6 | -8.8 | 34.8 | nt
O=[N+]([O-])c1ccc(Sc2n[nH]c(-c3ccc(Cl)cc3Cl)n2)nc1 | 0.0 | 20.9 | -8.6 | 20.1 | 62.8* | -11.6 | 59.9*
CCc1nc2ccc(C(=O)Nc3cc(-c4ccccc4)ccc3OC)cn2c1N(C)Cc1ccc(OC)cc1 | 0.7 | nt | nt | nt | 11.2 | 13.5 | nt
CC1CCN(S(=O)(=O)c2ccc3c(c2)c(=O)c(C(=O)NCc2ccco2)cn3C)CC1 | -0.4 | 15.9 | -1.9 | -1.6 | 71.0* | -8.3 | 80.2*
COc1ccc(C2c3c(ccc4ccccc34)Oc3ncn4nc(-c5ccco5)nc4c32)cc1OC (stereo unspecified) | -0.2 | 32.0 | 0.3 | -1.2 | 20.2 | 1.1 | nt
C/C(=N\NC(=O)c1cccc(S(=O)(=O)N2CCOCC2)c1)c1ccc(OCC(=O)N(C)C)cc1 | -0.1 | 4.8 | 2.7 | -1.8 | -11.3 | 1.1 | nt
COc1ccc(Cl)cc1NC(=O)CN(C)C(C)C(=O)NCC1CCCCC1 (stereo unspecified) | 0.2 | 4.1 | 13.8 | 0.1 | 6.5 | -0.7 | nt
Cc1ccc(C(C(=O)NC2CCCCC2)N(C(=O)CCCC(=O)Nc2ccccn2)c2ccc3c(c2)OCCO3)cc1 (stereo unspecified) | 0.2 | -12.9 | -1.7 | 2.1 | 52.2* | 11.3 | 44.6
Cc1ccc(CNC(=O)CC(C)S(=O)(=O)c2cc3c(cc2C)NC(=O)CO3)cc1 (stereo unspecified) | 0.1 | -16.8 | -2.8 | -1.4 | -6.6 | -1.7 | nt
Cc1cc(/C=N/NC(=O)c2ccncc2)c(C)n1-c1ccccc1 | -0.2 | 0.1 | 8.2 | -2.5 | -8.4 | -4.9 | nt
O=[N+]([O-])c1ccc(/C=N/Nc2nc(N3CCCCC3)nc(N3CCCCC3)n2)cc1 | 0.0 | 2.9 | 28.2 | 0.9 | 53.9* | 0.9 | 5.9
Cc1ccc(S(=O)(=O)N(C)C)cc1-n1c(SCC(=O)Nc2ccccc2)nc2ccccc2c1=O | -0.7 | -4.3 | 2.9 | 1.6 | 51.8* | -1.1 | 32.5
Cc1cc(Cl)ccc1NC(=O)CCC(=O)N/N=C/c1cc([N+](=O)[O-])ccc1O | 0.1 | -7.4 | -22.7 | 0.0 | 55.3* | 33.1 | 70.4*
COc1ccc2[nH]c(=O)c(CN(CCO)S(=O)(=O)c3c(C)ccc4nsnc34)cc2c1 | 2.0 | -3.2 | -23.8 | -0.2 | -9.4 | 19.1 | nt
NC1=NC(=O)C2(COC(c3cccnc3)OC2)S1 (stereo unspecified) | -0.3 | 10.2 | -21.6 | 0.0 | -4.1 | -0.2 | nt
CN(Cc1ccccc1)C(=O)COC(=O)c1cc(Cl)nc(Cl)c1 | 0.0 | -6.0 | 13.1 | -4.0 | 50.7* | 3.1 | 64.2*
Cc1cc(NC(=O)CN2CCC(C)CC2)no1 | 0.4 | -10.2 | -18.7 | -0.3 | -8.5 | 11.6 | nt
COc1ccc(N)c2c1C(=O)c1ccccc1C2=O | -0.3 | 3.6 | -2.6 | -0.3 | -6.4 | 12.6 | nt
CCCCc1ccc(/C(C)=N/Nc2cc(N3CCOCC3)nc(C)n2)cc1 | 0.2 | -17.6 | 29.8 | -2.6 | 73.3* | -10.9 | 20.3
CCN(CC(=O)NCc1ccc(Cl)cc1)C(=O)/C=C/c1ccccc1 | 0.1 | -4.6 | -0.9 | -1.0 | 17.8 | -2.8 | nt
Cc1nc2ccc([N+](=O)[O-])cc2c(=O)n1Cc1ccc([N+](=O)[O-])cc1 | -0.1 | 20.1 | -14.2 | -1.3 | 59.1* | -7.3 | 63.2*
C[C@H](NC(=O)C1CCN(S(=O)(=O)c2ccccc2)CC1)C(=O)NCc1ccc(Cl)c(Cl)c1 | -0.1 | 2.5 | -3.8 | -1.1 | 51.6* | -11.8 | 45.8*
SMILES | aDG glyco up | CRFR2-BP antag | PfG6PD inh | CRFR2-BP ag | FAS TE block | Cardio protect | FAS-TE inh conf
COc1ccc([N+](=O)[O-])cc1C(=O)Nc1ccc(Cc2ccncc2)cc1 | 0.5 | 12.1 | 8.3 | 0.2 | 60.0* | -6.2 | 53.6*
CC(Sc1nc(-c2ccco2)nc2c1c(=O)n(C)c(=O)n2C)C(=O)O (stereo unspecified) | 0.0 | 19.8 | -5.5 | -2.6 | -5.2 | 2.3 | nt
COc1ccc(C2=NOC(COc3ccc([N+](=O)[O-])cc3)C2)cc1 (stereo unspecified) | 0.1 | 24.9 | 2.7 | 1.9 | 53.7* | -5.3 | 26.5
Cc1nc2ccc([N+](=O)[O-])cc2c(=O)n1Cc1ccc(Br)cc1 | 0.2 | 4.5 | 0.1 | 1.3 | 93.0* | -9.2 | 62.9*
Cc1ccc2c(c1)C1(C(=O)N2)N2CCCC2C(C(=O)c2ccc3ccccc3c2)C12C(=O)Nc1ccccc12 (stereo unspecified) | 0.0 | -16.4 | 31.6 | -0.9 | 4.5 | -7.0 | nt
COC(=O)c1ccc(COc2ccc(C)cc2[N+](=O)[O-])o1 | 0.1 | 7.3 | 10.7 | -1.6 | 9.9 | 3.9 | nt
CCN(CC)CCNC(=S)N1CCn2c(nc3ccccc32)C1 | -0.1 | 15.7 | 4.7 | -1.1 | -9.4 | 8.3 | nt
COc1ccc(NC(=O)/C(C#N)=C/c2c(C)nn(-c3ccc(F)cc3)c2Cl)cc1OC | -0.3 | -80.9 | 36.0 | 0.1 | 56.1* | 45.5 | 33.0
CC(=O)c1cc2c(cc1F)C(C)(C)CCC2(C)C | -0.1 | -17.0 | -13.7 | -1.1 | 10.5 | 0.0 | nt
COc1ccc(CC(=O)Nc2nc(-c3ccc(F)c(F)c3)cs2)cc1 | 0.2 | 21.6 | 23.6 | 0.2 | 35.7 | 0.4 | nt
COc1ccc(S(=O)(=O)N2CCCCC2)cc1NC(=O)c1ccc2ccccc2n1 | 0.0 | -8.0 | 4.3 | -0.5 | 52.8* | -0.3 | 7.2
Cc1ccc(S(=O)(=O)N(C)C)cc1-n1c(SCC(=O)Nc2ccc(F)cc2)nc2ccccc2c1=O | -0.9 | -8.2 | 3.6 | -1.0 | 54.1* | 9.4 | 16.8
COc1ccccc1C=NN1C(=O)CSC1=S | 0.0 | 25.3 | 6.9 | -2.9 | -4.5 | -0.1 | nt
CCCCCC1CC(CC(=O)Nc2ccc([N+](=O)[O-])cc2)C(=O)O1 (stereo unspecified) | 0.4 | 0.7 | 9.8 | -0.5 | 53.6* | -11.2 | 57.0*
COC(=O)c1ccc(COc2cc([N+](=O)[O-])cc3cccnc23)o1 | 0.0 | 23.2 | 4.1 | 0.9 | 54.6* | 7.3 | 56.8*
O=C(COc1cc([N+](=O)[O-])cc2cccnc12)NCCC1=CCCCC1 | 0.1 | 12.0 | -16.5 | 1.1 | 82.6* | -0.5 | 87.0*

Screens as filed in PubChem.
